Screening results as filed in PubChem BioAssay.
TRb-SRC2 inh: qHTS for Inhibitors of the Interaction of Thyroid Hormone Receptor and Steroid Receptor Coregulator 2; TRbeta-SRC2 peptide binding, fluorescence polarization; receptor liganded with 1 µM T3; AID 1469, 2008; 280,000 tested, 0.065% active; Potency, µM (doses to about 106 µM), for the others: at the top dose activity change, negative = inhibition, actives largely listed as inhibitors; Thyroid hormone receptor beta (Homo sapiens), P10828;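 further: plate controls were bound peptide for no effect and peptide without receptor for full effect; nearly all actives have a fitted effect of over 50% in size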
Target sequence (P10828 whole entry, looked up): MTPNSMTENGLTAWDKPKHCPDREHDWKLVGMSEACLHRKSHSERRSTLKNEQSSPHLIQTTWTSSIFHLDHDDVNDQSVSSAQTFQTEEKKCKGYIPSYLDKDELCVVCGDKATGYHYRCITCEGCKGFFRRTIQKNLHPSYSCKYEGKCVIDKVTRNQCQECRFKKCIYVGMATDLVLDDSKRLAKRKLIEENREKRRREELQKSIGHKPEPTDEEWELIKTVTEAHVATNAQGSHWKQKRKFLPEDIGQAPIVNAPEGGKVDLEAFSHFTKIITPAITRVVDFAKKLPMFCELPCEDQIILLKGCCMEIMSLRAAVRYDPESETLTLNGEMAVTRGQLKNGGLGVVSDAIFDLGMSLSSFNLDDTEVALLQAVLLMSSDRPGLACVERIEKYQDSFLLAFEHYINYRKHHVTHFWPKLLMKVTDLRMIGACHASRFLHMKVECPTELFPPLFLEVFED
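Fluorescence polarization of 20 nM Texas Red SRC2 peptide (20-aa NR interaction domain) bound to 0.6 uM human TRb ligand-binding domain, with 1 uM T3, after 5 hr at ambient temperature; inhibition seen as decreased polarization.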
TR SRC2 fluor cs: Total Fluorescence Counterscreen for Inhibitors of the Interaction of Thyroid Hormone Receptor and Steroid Receptor Coregulator 2. TRb/SRC2 Texas Red total fluorescence interference. Potency, µM (doses to about 106 µM), for the others: top-dose fluorescence change, negative = quenching. 280,000 tested, 0.29% active; active means well fitted curve in either direction with a large enough effect; inconclusive means small, poorly fitted or top-dose-only effect
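Human TRβ ligand-binding domain (0.6 uM) and Texas Red SRC2 peptide (20 nM) in Tris buffer with 1 uM T3 and 5% DMSO were incubated with pinned compound for 5 hr at ambient temperature. Total fluorescence was computed as S + 2P (555/632 nm).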
RGS12 GoLoco inh: qHTS Assay for Inhibitors of RGS12 GoLoco Motif Activity (Red Fluorophore). Gai1:RGS12 GoLoco peptide FP, rhodamine, 10 min. Potency, µM (titrated, usually from 61.6 µM), without a hit: at the highest dose activity, negative = inhibition, usual class: inhibitors. 230,000 tested, 0.44% active. Guanine nucleotide-binding protein G(i) subunit alpha-1 (Homo sapiens), P63096; active means well fitted inhibition curve with a large enough effect, not every such curve was filed as active; inactive means no such curve, though single readings can be large or run the other way; further: nearly all actives have a fitted effect of over 30% in size
Tau fluor cs: Counterscreen qHTS for Inhibitors of Tau Fibril Formation, Fluorescence Polarization; tau K18 P301L Alexa594 fluorescence, heparin fibrillization; Potency, µM (top dose mostly 57.7 µM), without a hit: top-dose activity change, negative = decrease; 280,000 tested, 0.93% active; further: nearly all actives have a fitted effect of over 55% in size
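Human K18 P301L tau (15 uM unlabeled plus 0.24 uM Alexa 594-labeled, final) in 100 mM sodium acetate pH 7 was mixed with compound and 20 uM heparin and incubated 6 hr at 37 C.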
Tau ThT inhib: qHTS for Inhibitors of Tau Fibril Formation, Thioflavin T Binding. recombinant tau K18 P301L, heparin-induced fibrillization, ThT fluorescence. Microtubule-associated protein tau (Homo sapiens), P10636. 270,000 tested, 2.1% active. Potency, µM (titrated, usually from 57.4 µM), without a hit: at the highest dose activity, negative = inhibition, hits mostly inhibitors; further: nearly all actives have a fitted effect of over 55% in size
Target sequence (P10636 561-689 P618L limits assumed): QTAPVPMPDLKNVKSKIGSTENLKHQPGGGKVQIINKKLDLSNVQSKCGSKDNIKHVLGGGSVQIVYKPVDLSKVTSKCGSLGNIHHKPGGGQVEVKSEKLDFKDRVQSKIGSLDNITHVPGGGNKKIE
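Using a mix of unlabeled (15 uM) and Alexa 594-labeled (0.24 uM) tau K18 P301L, heparin-triggered fibrillization over 6 hr at 37 C was scored by ThT fluorescence.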
Tau FP inhib: qHTS for Inhibitors of Tau Fibril Formation, Fluorescence Polarization. Potency, µM (doses to about 57.7 µM), for inactives: at the top dose activity, negative = inhibition, actives largely listed as inhibitors. 280,000 tested, 0.39% active. K18 P301L tau heparin fibrillization, Alexa594 FP, 6 h. AID 1468, 2008. Microtubule-associated protein tau (Homo sapiens), P10636; further: nearly all actives have a fitted effect of over 55% in size
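Quantitative HTS format: compounds meet 15 uM recombinant K18 P301L tau and Alexa 594-tau tracer in 100 mM sodium acetate pH 7; 20 uM heparin triggers fibrillization at 37 C over 6 hr; FP gives the signal.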
* marks the source's active call; other numbers are inactive results; ? = inconclusive; / = not tested or not shown; [ ] = remark or other dose. Hits are enriched below; roughly 3.2% of the tested compounds scored in any of these assays. Unless noted, the call rests on the fitted dose curve; in most records, active means well fitted curve in the direction sought with a large enough effect; inconclusive means small, poorly fitted or top-dose-only effect, or another doubt; inactive means no such curve, though single readings can be large; an effect the other way counts as inactive or inconclusive. Unless noted, on the % scale 0 is the no-effect control and ±100 the full control effect; potency means the concentration at half of the fitted maximal effect.

SMILES | TRb-SRC2 inh | TR SRC2 fluor cs | RGS12 GoLoco inh | Tau fluor cs | Tau ThT inhib | Tau FP inhib
CCCC1=NN(c2ccc([N+](=O)[O-])cc2)C(=O)/C1=C/N(C)C | -6.7% | -3.3% | 2.8% | -16.0% | ? | 1.5%
CSc1ccc(N=Nc2c(C)[nH]n(C)c2=O)cc1 | -2.8% | 0.3% | 13.4% | -7.8% | 8.91µM* | -2.0%
Nc1nc(SC/C=C\c2ccccc2)c2[nH]cnc2n1 | / | / | 1.0%[14.2 µM] | / | / | /
CC[C@H](C)[C@H](NC(=O)[C@H](CCC(=O)O)NC(=O)[C@H](CC(N)=O)NC(=O)[C@@H](N)[C@@H](C)O)C(=O)N[C@H](C(=O)N[C@@H](CCC(=O)O)C(=O)N[C@@H](CCC(=O)O)C(=O)N[C@@H](CCC(N)=O)C(=O)N[C@@H](Cc1ccc(O)cc1)C(=O)N[C@H](C(=O)N1CCC[C@H]1C(=O)N[C@@H](CCC(N)=O)C(=O)N[C@@H](CO)C(=O)N[C@@H](CC(C)C)C(=O)N[C@@H](C)C(=O)N[C@H](C(=O)N[C@@H](CC(C)C)C(=O)N[C@@H](CCC(=O)O)C(=O)N[C@@H](CO)C(=O)N[C@H](C(=O)N[C@@H](Cc1ccccc1)C(=O)N[C@@H](CCC(N)=O)C(=O)N[C@@H](CCC(=O)O)C(=O)N[C@@H](CC(C)C)C(=O)NCC(=O)N[C@@H](CCCCN)C(=O)N[C@@H](CC(C)C)C(=O)N[C@H](C(=O)NCC(=O)N1CCC[C@H]1C(=O)N[C@@H](CC(N)=O)C(=O)N[C@@H](CO)C(=O)N[C@@H](CCC(N)=O)C(=O)O)[C@@H](C)O)C(C)C)[C@@H](C)O)[C@@H](C)O)C(C)C | 2.9% | -0.4% | / | / | / | /
CC(C)CCOc1ccc(N)cc1 | -1.5% | -1.2% | / | / | / | /
Nc1ccc2nc(-c3ccccc3)sc2c1 | -18.0% | -4.3% | -1.3% | -29.4% | ? | 12.4%
COC(=O)Cn1c(=O)c2c(nc3n2CCN3c2cccc(C)c2)n(C)c1=O | 10.5% | 6.0% | / | -11.4% | ? | -6.0%
CCCCN(C)C(=O)c1ccc2c(c1)N(Cc1ccc(F)cc1)C(=O)c1ccccc1S2(=O)=O | -12.4% | 0.0011µM*[quencher] | / | ? | ? | -2.6%
Cn1nc(-c2ccccn2)nc2c(=O)n(C)c(=O)nc1-2 | ? | -3.4% | -6.1% | -19.5% | 5.62µM* | ?
CCN(CC)c1ccc(NC(=O)COC(=O)c2cccs2)cc1 | -22.8% | -0.4% | 2µM* | -22.0% | -15.0% | 6.5%
Cc1ccc(NNS(=O)(=O)c2ccc(C)cc2)cc1 | 0.1% | -1.1% | -41.7% | -16.3% | 20µM* | ?
CC(=O)OCC1=C(C(=O)O)N2C(=O)[C@@H](NC(=O)Cc3cccs3)[C@H]2SC1 | -5.4% | -0.1% | 11.6% | -15.1% | ? | ?
CCOC(=O)C1=C(C)Nc2sc(C(=O)c3ccc(F)cc3)c(N)c2C1c1ccc(C(=O)OC)cc1 (stereo unspecified) | 7.9% | -2.5% | 1.8% | 15.8µM*[quencher] | -2.1% | ?
COC(=O)C1=C[C@@H](C(=O)OC)[C@@H]2C3=C(C(=O)[C@@]2(C)NC(=O)c2ccccc2)[C@H](C)[C@@H]2C(=O)N(Cc4ccccc4)C(=O)[C@@H]2[C@@H]3C1 | 4.6% | 1.2% | / | / | / | /
COc1cc(/C=C2/C(=O)c3cccc([N+](=O)[O-])c3C2=O)c(Br)cc1O | -5.7% | -19.7% | 19.9% | ? | 12.6µM* | ?
O=[N+]([O-])c1ccc(/C=C2\CCC(C3=CCCC3)=C2N2CCOCC2)cc1 | 1.8% | 0.6% | -8.7% | ? | 15.8µM* | ?
Oc1ccc(N=C/C=C/c2ccc(Br)cc2)cc1-c1nc2ccccc2s1 | 2.2% | -11.6% | 81.6% | ? | 11.2µM* | -23.2%
N#C/C(=N\Nc1cccc([N+](=O)[O-])c1)C(=O)c1ccc(Br)cc1 | -1.6% | -10.0% | 16.3% | ? | 10µM* | 13.7%
Cn1cc([N+](=O)[O-])c(C(=O)N/N=C\c2c[nH]c3ccccc23)n1 | 4.7% | -2.9% | 5.2% | -12.3% | ? | -0.3%
CCOc1cc(/C=N/NC(=O)C(N)=O)cc(Br)c1O | -5.7% | -3.7% | -4.0% | -3.1% | -15.0% | -4.1%
COc1ccc2ccccc2c1/C=C\C(=O)c1ccccc1 | / | / | -1.3%[14.2 µM] | / | / | /
C=CCOC(=O)CC(C)C | -2.3%[201 µM] | -3.6%[201 µM] | / | / | / | /
COc1ccc(-c2c(C3C4C=CCCC4(C)C(=O)N3Cc3ccccc3)ccc3ccccc23)cc1 (stereo unspecified) | 0.0% | -2.7% | / | / | / | /
C[C@H](CCC(=O)NCC(=O)O)C1CC[C@H]2[C@H]3C(C[C@H](O)[C@]12C)[C@@]1(C)CC[C@@H](O)C[C@H]1C[C@H]3O (stereo partly specified) | 6.1% | -1.8% | 6.2% | -3.9% | -2.6% | -3.4%
CN(C)c1ccc(/C=N/NC(=O)c2cc(-c3ccc4c(c3)OCO4)n[nH]2)cc1 | -2.4% | -3.1% | 1.4% | ? | 2.51µM* | 11.1%
SMILES | TRb-SRC2 inh | TR SRC2 fluor cs | RGS12 GoLoco inh | Tau fluor cs | Tau ThT inhib | Tau FP inhib
CCOc1cc(/C=C/c2ccc3cccc([N+](=O)[O-])c3n2)ccc1O | 2.6% | -4.6% | 4.2% | ? | 14.1µM* | 7.5%
CCOc1ccc(NC(=O)N2CCC(CN3CCC(C)CC3)CC2)cc1 | -18.7% | 100µM*[quencher] | / | -5.3% | -0.7% | 1.6%
Cc1ccc(/C=C/C(=O)c2ccc(O)cc2)cc1 | 1.7% | -2.9% | -3.2% | -21.5% | ? | -2.2%
COC(=O)C(C(=O)OC)[C@@H]1c2ccccc2[C@H]2C(=C[C@@H](C)[C@H]3C(=O)N(c4ccccc4)C(=O)[C@H]32)N1C(=O)OC | -0.7%[11.2 µM] | -4.4%[11.2 µM] | 7.1%[14.2 µM] | -3.3%[11.6 µM] | 5.2%[11.5 µM] | 4.2%[11.6 µM]
COc1ccccc1-c1cc(C(=O)Nc2sc3c(c2C#N)CCCC3)no1 | -4.6% | 7.7% | / | -21.9% | 35.5µM* | ?
CCCCCCCC1=CC2=C(Cl)C(=O)C(C)(OC(C)=O)C(=O)C2=CN1C (stereo unspecified) | 0.3% | 1.5% | -3.5% | -23.0% | ? | -12.7%
C[C@H](CC[C@@H]1OC1(C)C)C1CC[C@H]2[C@@H]3CC=C4C[C@@H](O)CC[C@]4(C)[C@H]3CC[C@]12C (stereo partly specified) | -0.5% | -0.8% | -6.7% | 0.6% | -4.0% | -0.4%
O=C1C2CC=CCC2C(=O)N1c1ccc(N2CCN(c3ccccn3)CC2)c([N+](=O)[O-])c1 (stereo unspecified) | -1.6% | -1.3% | -6.1% | -28.2% | 14.1µM* | 2.5%
O=C(NCCCN1CCCCC1)c1ccc2c(c1)sc1nc(-c3ccc(F)cc3)cn12 | -14.9% | 0.0009µM*[quencher] | / | -21.8% | ? | 7.9%
